# PubChem BioAssay AID686979 (National Center for Advancing Translational Sciences (NCATS), 2013)
# Hit rate of the full screen: of about 420,000 compounds, about 50,000 (12%) were called active. About 26% were inconclusive and are not listed. Calls follow the shape of the dose curve; as a rule, active = well fitted inhibition curve with a large enough effect; inconclusive = small, poorly fitted or top-dose-only effect; inactive = flat fitted curve, though single readings scatter. The sample as a whole holds a higher share of actives than the screen did.
# Experiment: qHTS for Inhibitors of human tyrosyl-DNA phosphodiesterase 1 (TDP1): qHTS in cells in presence of CPT; also: nearly all actives have a fitted effect of over 55% in size
# Details: chicken DT40 Tdp1-/-;hTDP1 cells + 20 nM CPT, ATP luminescence, 48 h; series mostly up to 46.2 µM; activity change, negative = growth inhibition: at the top concentration
# In short: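 Chicken DT40 Tdp1-/- cells stably complemented with human TDP1 were seeded at 400 cells/well in medium containing 20 nM camptothecin, exposed to pin-transferred compounds, and grown at 37 °C for at least 48 hr. Viability was read as ATP luminescence.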
# % is scaled to controls: 0 for no effect and ±100 for the full control effect; potency is read from the fitted curve at half-maximal effect.
SMILES,"activity change, negative = growth inhibition",Potency
CCSc1nnc(SCC(=O)NNC(=O)c2ccccc2F)s1,-10.2% (inactive),
O=C(C(=O)N1CCOc2ccc(CN3CCN(Cc4ccccn4)CC3)cc2C1)c1ccccc1,6.37% [at 9.04 µM] (inactive),
OC(COc1ccc(Br)cc1)CN1CCCC1 (stereo not given),-4.36% (inactive),
COC(=O)/C=C(\Oc1ccccc1)C1(O)CCCCC1,14.8% (inactive),
Nc1ccc(C(=O)N2CCN(S(=O)(=O)c3ccc(Cl)cc3)CC2)cc1[N+](=O)[O-],-66.4% (inactive),
Cc1cn([C@H]2C[C@H](O)[C@@H](CNC(=O)[C@H](N)Cc3cccnc3)O2)c(=O)[nH]c1=O,9.28% (inactive),
COc1ccc(CCNC(=O)C2CCCN2C(=O)Nc2ccccc2)cc1OC (stereo not given),1.85% (inactive),
O=C(CCn1c(=O)[nH]c2ccccc2c1=O)NCCCN1CCN(c2cccc(Cl)c2)CC1,,20.6 µM (active)
Cn1c(=O)c2sccc2n(Cc2ccc(Br)cc2)c1=O,4.25% (inactive),
Cc1c(C2=CCN(S(=O)(=O)c3ccc(Cl)cc3)CC2)c2ccccc2n1C,-25% (inactive),
CCOc1ccc(N(C(=O)c2snc(C(N)=O)c2N)C(C(=O)NCC2CCCO2)c2c[nH]c3ccccc23)cc1 (stereo not given),-75.3% (inactive),
COc1ccccc1NS(=O)(=O)c1ccc(C(=O)N2CCN(c3ccccc3O)CC2)cc1,,18.4 µM (active)
Cc1ccccc1OCC(=O)NNC(=O)c1cc(S(=O)(=O)N(C)C)ccc1N1CCCC1,-16.2% (inactive),
CCN1CN(Cc2ccccc2)CNC1=S,-9.4% (inactive),
CC1CC(C)CN(C(=O)C2CC(=O)N(c3ccc(F)cc3)C2)C1 (stereo not given),-20.7% (inactive),
COc1ccc(CCNC(=O)Cc2ccc(C)cc2)cc1OC,-25.1% (inactive),
CCCC(=O)Nc1ccc2c(c1)nc(CCNC(=O)c1ccco1)n2C,-5.86% (inactive),
O=C(CC[C@H]1O[C@@H](n2ccc(=O)[nH]c2=O)[C@H](O)[C@@H]1O)N[C@H](Cc1ccccc1)C(=O)NCCCN1CCCC1=O,3.41% (inactive),
COc1ccc(Cl)cc1NC(=O)CCN1CCOCC1,7.94% (inactive),
N#Cc1ccc(CN2CCCC3(CCN(C(=O)c4ccco4)CC3)C2)cc1,-0.202% (inactive),
Cc1ccc(OCCCC(=O)Nc2ccc(N3CCOCC3)cc2)cc1,-17.8% (inactive),
Oc1ccc2c(c1)OCC1c3cc4c(cc3OC21)OCO4 (stereo not given),6.48% (inactive),
Cn1c(CCC(=O)Nc2ccccc2F)nnc1SCC(=O)Nc1ccccc1Cl,0.558% (inactive),
COc1ccccc1NC(=S)N1CCN(C(c2ccccc2)c2ccccc2)CC1,,16.4 µM (active)
CC(=O)c1cc(C#N)c(N2CC(C)OC(C)C2)nc1C (stereo not given),10.4% (inactive),
O=C(COC(=O)/C=C/c1cccc(Cl)c1)NCCc1ccccc1,0.178% (inactive),
COc1ccccc1OCc1ccc(C(=O)NC(C)c2ccccc2)o1 (stereo not given),1.09% (inactive),
CCN(CC(=O)Nc1c(F)cccc1F)C(=O)c1ccc(Sc2nncn2C)c([N+](=O)[O-])c1,1.9% (inactive),
COc1cccc(-c2nc(CS(=O)(=O)CC(=O)N3CCN(c4cc(C)ccc4C)CC3)c(C)o2)c1,,3.26 µM (active)
COc1ccc(C)cc1Nc1n[n+](-c2ccccc2)c(-c2cccc(Cl)c2Cl)s1,,13 µM (active)
